Hit rate of the full screen: of about 330,000 compounds, about 80 (0.02%) were called active. The call rests on the fitted dose curve; in most records, active means well fitted activation curve with a large enough effect; inconclusive means small, poorly fitted or top-dose-only effect; inactive means flat fitted curve, though single readings scatter. What follows is part of a selection rich in actives, with near analogues and random picks from the rest. A call without a number means that no potency is given here.
Biological target: Beta-2 adrenergic receptor (Homo sapiens) (UniProt P07550)
Assay: qHTS assay of beta-arrestin-biased ligands of beta2-adrenergic receptor; further: nearly all actives have a fitted effect of over 65% in size
Settings: beta-arrestin recruitment to beta2AR, cell-based reporter; series mostly up to 46.1 µM
Description: NIH Molecular Libraries Probe Production Network [MLPCN]
NIH Chemical Genomics Center [NCGC]
PI: Bryan Roth and Bob Lefkowitz
The concept of biased agonism is an emerging concept of molecular pharmacology which proposes that seven transmembrane receptors (7TMRs) or G protein-coupled receptors (GPCRs), exist in multiple signaling conformations and complexes and that ligands (either agonists or antagonists) can induce signaling biased responses for distinct signal transduction cascades.
Furthermore, accumulating evidence over the last decade has drawn attention to a novel function of beta-arrestins as signal transducers that scaffold various signaling molecules upon activation of 7TMRs. […] This beta-arrestin-biased signaling presumably leads to distinct physiological outcomes from those by G protein activation.
Additionally, the active receptor conformations which […] on this beta-arrestin signaling are likely different from those activating G protein signaling
The goal of this screening project will be to discover and optimize novel beta-arrestin-biased ligands for beta2-AR signaling. A luminescent cell-based assay for beta2-AR-mediated agonism, known as the Tango assay, has been validated in which ligand binding of a recombinant beta2-AR and subsequent recruitment of a recombinant beta-arrestin lead to the release of the transcriptional activator tTA, which upregulates transcription of a tTA-responsive luciferase gene. […] Compounds were screened as a concentration-titration series that ranged from 46 microM to 0.6 nM.
NCGC Assay Protocol Summary:
Tango cells were dispensed into white, solid, tissue-culture-treated 1536-well plates at 1500 cells/well in DMEM, containing 1% fetal bovine serum (FBS). Then, 23 nL of compounds or DMSO were delivered to each well using a pin tool. Plates were incubated at 37 degrees C, 5% CO2 for 18 hr. Then 2.5 uL luminescent substrate mix (in-house prepared: 150 mM Tris-Cl, pH 7.6, 3 mM MgCl2, 1% Triton X-100, 5 mM DTT, 0.5 mM CoA, 0.15 mM ATP, 0.44 mM D-luciferin, final concentrations) was added to each well. Plates were then incubated for 15 minutes at room temperature, and subsequently measured on a ViewLux plate reader for luminescent signal using a clear filter with a 10 second exposure and 2x binning. The %Activity was determined from the corrected luminescence values.
Concentration-response curves were fitted to the signals arising from the resulting luminescence. The concentration-effect curves were then classified based on curve quality (r2), response magnitude and degree of measured activity, and compounds were subsequently categorized based on their curve class.
Keywords: biased agonism, beta2-AR, beta-arrestin, GPCR, 7TMR, Tango, luminescence, MLSMR, MLPCN, NIH Roadmap, qHTS, NCGC
Potency means the concentration at half of the fitted maximal effect.

Chain of Beta-2 adrenergic receptor (Homo sapiens) (P07550 whole entry, looked up): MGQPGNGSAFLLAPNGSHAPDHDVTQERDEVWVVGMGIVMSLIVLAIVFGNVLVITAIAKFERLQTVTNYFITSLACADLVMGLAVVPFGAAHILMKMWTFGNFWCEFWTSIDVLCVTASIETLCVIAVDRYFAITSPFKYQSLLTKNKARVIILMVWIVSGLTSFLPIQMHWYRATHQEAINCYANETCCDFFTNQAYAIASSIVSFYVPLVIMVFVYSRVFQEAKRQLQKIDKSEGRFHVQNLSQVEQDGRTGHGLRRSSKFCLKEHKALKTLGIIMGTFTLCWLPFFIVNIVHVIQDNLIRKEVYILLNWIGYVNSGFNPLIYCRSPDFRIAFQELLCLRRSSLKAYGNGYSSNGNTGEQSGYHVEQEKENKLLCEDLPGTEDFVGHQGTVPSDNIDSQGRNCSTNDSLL

Row | Compound | Potency
1 | COc1ccc(OC)c(CNC(=O)Cn2nc(C)c3c(C)n(-c4ccc(C)cc4)nc3c2=O)c1 | inactive
2 | C=CCNC(=S)N/N=C/c1ccc(C)s1 | 5.62 µM (active)
3 | Cn1c(SCC(=O)Nc2ccc(Cl)cc2)nc(O)cc1=O | inactive
4 | CN(C(=O)CSc1nnc(-c2ccc(C(C)(C)C)cc2)n1C)C1CCS(=O)(=O)C1 (stereo unspecified) | inactive
5 | Cc1cccc(C)c1N1C(=O)CN(Cc2ccccc2)C1=S | inactive
6 | CC(C)(C)CC(C)(C)NCC(O)COCCOc1ccc(Br)cc1 (stereo unspecified) | inactive
7 | COc1ccc(-n2nnnc2SCC(=O)NCc2cccs2)cc1 | inactive
8 | CC(=O)N/C(=C\c1ccccc1)C(=O)OC(C)C(=O)N(C)c1ccccc1 (stereo unspecified) | inactive
9 | O=C(Cn1nnc2ccccc2c1=O)Nc1cc(C(F)(F)F)ccc1N1CCOCC1 | inactive
10 | CC1CN(CCCOc2ccccc2-c2ccccc2)CC(C)O1 (stereo unspecified) | inactive
11 | COc1ccccc1OCc1ccc(C(=O)NC(C)c2ccccc2)o1 (stereo unspecified) | inactive
12 | O=C(O)C1CCCN1S(=O)(=O)c1ccc2c(c1)CCC2 (stereo unspecified) | inactive
13 | Nc1ccc(Nc2cc(O)c3ncccc3c2)cc1 | inactive
14 | CCOc1cc2[nH]c(=S)n(CCCN3CCCC3=O)c(=O)c2cc1OCC | inactive
15 | O=C(CCNC(=O)c1ccccc1Cl)NN=Cc1ccco1 | inactive
16 | COc1ccc(N=Nc2c(-c3ccc(OC)cc3)[nH]oc2=O)cc1 | inactive
17 | Cc1ccc(S(=O)(=O)NCCC(=O)NNC(=O)C2COc3ccccc3O2)cc1 (stereo unspecified) | inactive
18 | CCCOc1ccc(C2=CSC3=NCCN23)cc1Cl | inactive
19 | O=C(COc1ccc(Cl)cc1)NCc1nnc(SCC(=O)NCC2CCCO2)o1 (stereo unspecified) | inactive
20 | C=CCN(c1ccccc1C(=O)NCC(=O)OCC)S(=O)(=O)c1ccc(C)cc1 | inactive
21 | Cc1ccc(C(C(=O)NCC2CCCO2)N(C(=O)c2snc(C(N)=O)c2N)c2ccc(C(C)C)cc2)o1 (stereo unspecified) | inactive
22 | CCOc1ccc2c(c1)c(=O)c(S(=O)(=O)c1ccc(C)cc1)cn2CC | inactive

Row | Compound | Potency
23 | COc1ccc2ccccc2c1CNCc1ccccn1 | inactive
24 | O=C(CCn1nnnc1CN1CCOCC1)N1CCC(c2ccccc2Cl)C1 (stereo unspecified) | inactive
25 | CCOC(=O)N1CCC(NC(=O)CCc2cn(C)c3ccccc23)CC1 | inactive
26 | CCOc1ccc(C(C)=O)cc1COC(=O)c1cnc(Cl)c(Cl)c1 | inactive
27 | Cc1cc(OCCOc2cccc3cccnc23)c(C)cc1Cl | inactive
28 | O=C(c1cc2ccccc2o1)N1CCN(c2cccc(C(F)(F)F)c2)CC1 | inactive
29 | CC(C(=O)N1CCOCC1)N1c2cccc3cccc(c23)S1(=O)=O (stereo unspecified) | inactive
30 | COC/C=C/C1=CC2=CC(=O)C(C)(OC(=O)CCC(=O)OC)C(=O)C2=CO1 (stereo unspecified) | inactive
31 | CCO[C@H]1OC(C(=O)N2CCCCCCC2)=C[C@@H](c2ccc(C(F)(F)F)cc2)[C@@H]1CCCO | inactive
32 | CCC1SC(CC)C(=O)N(CC(=O)NC2CCCCC2)C1=O (stereo unspecified) | inactive
33 | COc1ccccc1OCCn1c(SCC(N)=O)nc2ccccc21 | inactive
34 | Cc1ccc(SCC(=O)NNC(=O)c2ccc(S(C)(=O)=O)cc2)cc1 | inactive
35 | Cc1ccc(NN=Nc2nc3c([nH]2)c(=O)n(C)c(=O)n3C)cc1 | inactive
36 | Cc1ccc(NC(=O)CN(C)C(=O)COC(=O)c2nccnc2N)cc1 | inactive
37 | O=C(O)c1cccnc1Sc1ncnc2sc3c(c12)CCC3 | inactive
38 | CC(=O)Nc1ccc(S(=O)(=O)Nc2ccc(-c3ccc4nnc(C)n4n3)cc2)cc1 | inactive
39 | Cc1ccc(/C=N/NC(=O)CN2CCN(Cc3ccccc3)CC2)s1 | inactive
40 | COc1nc(N=C(N)N)nc2c(C)cccc12 | inactive
41 | COC(=O)C1(C)NC(c2ccc(C)cc2)C2C(=O)N(c3ccc(F)cc3)C(=O)C21 (stereo unspecified) | inactive
42 | CCOC(=O)c1c(NC(=O)Cn2nc(C(F)(F)F)cc2C)sc2c1CCC2 | inactive
43 | Cc1ccccc1C1=NC(C(F)(F)F)(C(F)(F)F)c2c(n(-c3ccc(F)cc3)c(=O)[nH]c2=O)N1 | inactive
44 | FC(F)(F)c1cc(C(F)(F)F)c2ccc(N3CCN(c4ccccc4)CC3)nc2n1 | inactive

Row | Compound | Potency
45 | CC(C)CC[n+]1ccn(C2=C([O-])c3ccccc3C(=O)/C2=N\S(=O)(=O)c2ccccc2)c1 | inactive
46 | CCOC(=O)C1CCN(C(=O)COC(=O)C2CCN(S(=O)(=O)c3ccc4c(c3)OCCO4)CC2)CC1 | inactive
47 | Cc1cc(C)c(C#N)c(SCC(=O)NN2CC(=O)N(c3ccccc3F)CC2=O)n1 | inactive
48 | COc1ccc([N+](=O)[O-])cc1NC(=O)C(C)OC(=O)C1c2ccccc2Oc2ccccc21 (stereo unspecified) | inactive
49 | NC(=O)c1ccsc1NC(=O)COC(=O)Cc1n[nH]c(=O)c2ccccc12 | inactive
50 | CC(=O)c1cccc(NC(=O)CN2C(=O)c3cccnc3Oc3ccc(Cl)cc32)c1 | inactive
51 | CCOc1ccc(OCC)c(NC(=O)CSc2nnc(Cn3cnc4ccccc43)n2C)c1 | inactive
52 | COc1ccc(CNS(=O)(=O)c2cc3c4c(c2)CCN4C(=O)CC3)cc1 | inactive
53 | Cc1nnc(SCC(=O)Nc2ccc(S(=O)(=O)Nc3ccc(Cl)nn3)cc2)s1 | inactive
54 | COc1ccccc1CNS(=O)(=O)CC12CCC(CC1=O)C2(C)C (stereo unspecified) | inactive
55 | CC1CCC2(CC1)NC(=O)N(Cc1nnc(-c3cccs3)o1)C2=O (stereo unspecified) | inactive
56 | CC(=O)Oc1ccc(-c2cccc(C(=O)N3CCCCC3)c2)cc1 | inactive
57 | CCn1cc(C(=O)Nc2cc(C)ccc2C)c(=O)c2ccc(C)nc21 | inactive
58 | Cc1cccc(N(C(=O)Cn2nnc(-c3ccc(C)o3)n2)C(C(=O)NC2CCCC2)c2ccncc2)c1 (stereo unspecified) | inactive
59 | CNc1nccc(-c2ccc(Cl)cc2)c1C#N | inactive
60 | CCOCCCNC(=O)c1cn(CC(C)C)c(=O)c2c1c1ccccc1n2C | inactive
61 | CCC(C)NC(=O)c1nn(C)c(=O)c2ccccc12 (stereo unspecified) | inactive
62 | COc1cc(C)c(C(C)C)cc1S(=O)(=O)n1ccnc1 | inactive
63 | CCOC(=O)c1c(-c2cccc(N)c2)cn2ccccc12 | inactive
64 | C=CCNC(=S)N/N=C/c1ccc(OCc2ccccc2)cc1 | inactive
65 | O=C(CSc1ccc(-c2ccc(-n3cccn3)cc2)nn1)Nc1ccc([N+](=O)[O-])cc1 | inactive
66 | COc1ccc(CS(=O)/C(Cl)=C(/Cl)C(=O)Nc2ccc(OC)nc2)cc1 (stereo unspecified) | inactive
